The list is not random: actives were taken first. Their share in the collection is about 5.7%.
D3 ag: D3 dopamine receptor (human) agonism. P35462. D3R DiscoveRx beta-arrestin cells, luminescence, 90 min. max activation, %. actives 0.58% (n = 410,000). AID 652048; in the data active = max activation above about 30%
Target sequence (P35462 whole entry, looked up): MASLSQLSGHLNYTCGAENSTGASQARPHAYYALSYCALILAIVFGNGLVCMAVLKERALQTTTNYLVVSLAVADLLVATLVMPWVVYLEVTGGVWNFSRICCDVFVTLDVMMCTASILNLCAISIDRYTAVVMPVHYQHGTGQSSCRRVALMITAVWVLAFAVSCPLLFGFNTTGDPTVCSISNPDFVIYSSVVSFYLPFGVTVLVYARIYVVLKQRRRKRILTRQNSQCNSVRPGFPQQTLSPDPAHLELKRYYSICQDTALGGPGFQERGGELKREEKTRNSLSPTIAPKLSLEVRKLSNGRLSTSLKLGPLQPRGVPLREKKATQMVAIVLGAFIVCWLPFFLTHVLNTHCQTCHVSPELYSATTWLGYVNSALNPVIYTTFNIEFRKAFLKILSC
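Agonist mode: compounds and dopamine controls were applied to plated cells for 90 min at 37 degrees C after an overnight attachment at 1500 cells/well. Luminescent read-out followed 30 - 60 minutes at room temperature with DiscoveRx detection reagent.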
GLP1R inv ag: acts as inverse agonist at human GLP-1 receptor; P43220; HEK293 GLP-1R CRE-luciferase, luminescence, 24 h; GLP-1R form is constitutively active; Potency, µM (titrated, usually from 38.3 µM), hits mostly inhibitors; actives 1.6% (n = 410,000); AID 624417; note: nearly all actives have a fitted effect of over 55% in size
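Seeding at 200 cells/uL, 12 h culture, 24 hr compound treatment, then luciferase reagent and a luminescence read; cells are HEK293 stably expressing a constitutively active GLP-1R plus cAMP-responsive luciferase.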
D3 antag: blocks the human D3 dopamine receptor; max response, negative = inhibition, %; P35462; D3R cells, DiscoveRx beta-arrestin luminescence, antagonist mode; hits give low values; actives 2.5% (n = 360,000); in the data active = max response below about -50%; inconclusive = no clear call, values can overlap the other calls
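Cells plated overnight at 1500 cells/well, then exposed to library compounds with dopamine controls for 90 minutes at 37 degrees C. DiscoveRx reagent added for 30–60 minutes at room temperature; luminescence read, quantitative HTS format.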
GLP-1R agonist: agonists of human GLP-1 receptor | P43220 | actives 0.007% (n = 380,000) | Potency, µM (series often up to 45.6 µM), actives largely listed as activators | HEK293 GLP-1R CRE-luciferase, luminescence, 4-6 h; cells express a hypersensitive GLP-1R form | AID 624172
GLP1R cytotox: cytotoxicity in counter-screen for GLP-1R inverse agonists; HEK293 cAMP-luciferase reporter cells, luminescence, 24 h; Potency, µM (doses to about 38.3 µM), usual class: inhibitors; actives 0.13% (n = 410,000);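 note: loss of luciferase light is scored as toxicity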
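1536-well qHTS counterscreen of the MLSMR; 200 cells/uL, 12 h pre-incubation, 23 nL cpd, 24 h at 37 deg C 5% CO2, luciferase detection reagent, 12 min RT, luminescence. Inhibition = undesired.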
ClpP mod: qHTS Assay for Activators of ClpP; ATP-dependent Clp protease proteolytic subunit (Bacillus subtilis (strain 168)), P80244; Potency, µM (series often up to 57.5 µM); AID 651965, 2013; actives 1.9% (n = 340,000); purified B. subtilis ClpP, FRET peptide cleavage, 20 min; active = well fitted falling curve with a large enough effect; inconclusive = small, poorly fitted or top-dose-only effect; inactive = no such curve, though single readings can be large or run the other way; note: the source files actives as falling curves though it sought activators and does not explain the sign; nearly all actives have a fitted effect of over 65% in size
Target sequence (P80244 whole entry, looked up): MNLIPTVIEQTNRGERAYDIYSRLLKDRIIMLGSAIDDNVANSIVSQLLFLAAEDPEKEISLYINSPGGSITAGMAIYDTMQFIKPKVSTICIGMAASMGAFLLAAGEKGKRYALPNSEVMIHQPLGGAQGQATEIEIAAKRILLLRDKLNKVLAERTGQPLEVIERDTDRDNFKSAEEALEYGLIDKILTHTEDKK
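Buffer: 100 mM Tris/HCl pH8, 100 mM KCl, 0.05% low protease BSA, 2.5% glycerol, 0.01% Tween-20. ClpP 10 microg/mL final; 20 min RT; delta FRET normalized to ADEP and DMSO controls.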
Numbers stand for hits. Unless noted, calls come from the whole dose curve; as a rule, active = well fitted curve in the direction sought with a large enough effect; inconclusive = small, poorly fitted or top-dose-only effect, or another doubt; inactive = no such curve, though single readings can be large; an effect the other way counts as inactive or inconclusive.

`Cc1[nH]c2ccc(C(=O)NCCc3ccccc3Cl)cc2c1C` gave D3 ag inactive, GLP1R inv ag inconclusive, GLP1R cytotox inactive and ClpP mod inactive.
For O=C(Cc1ccccc1)NCC(=O)OCC(=O)c1cccc2ccccc12 the results were ClpP mod inactive.
`CCCn1c(=N)c(C(=O)NCc2cccnc2)cc2c(=O)n3ccccc3nc21` gave D3 ag inactive, GLP1R inv ag inactive, GLP-1R agonist inactive, GLP1R cytotox inactive and ClpP mod inactive.
For CCOc1ccccc1OCCNC1CCCC1 the results were D3 ag inactive, GLP1R inv ag inactive, D3 antag -106, GLP-1R agonist inactive, GLP1R cytotox inactive and ClpP mod inactive.
For O=C(CSc1ccc(-c2cccnc2)nn1)Nc1ccc(F)cc1 the results were D3 ag inactive, GLP1R inv ag inactive, D3 antag -63, GLP-1R agonist inactive, GLP1R cytotox inactive and ClpP mod inactive.
Screening O=[N+]([O-])c1ccc(CSc2ccc(S(=O)(=O)N3CCCCCC3)cn2)cc1 returned D3 ag inactive, GLP1R inv ag 11µM, D3 antag inactive, GLP-1R agonist inactive and GLP1R cytotox inactive.
For CCc1ccc(C2c3[nH]c4ccccc4c3CCN2C(=O)CN2CCN(CC)CC2)cc1 (stereo not given) the results were D3 ag inactive, GLP1R inv ag inconclusive, D3 antag -55, GLP-1R agonist inactive and GLP1R cytotox inconclusive.
For CCN(Cc1ccccc1)C(=O)Cn1c(=O)oc2cc(S(=O)(=O)N3CCCCCC3)ccc21 the results were D3 ag inactive, GLP1R inv ag inconclusive, GLP1R cytotox inactive and ClpP mod inactive.
For CC1CCN(c2oc(-c3ccccc3Cl)nc2C#N)CC1 the results were D3 ag inactive, GLP1R inv ag inconclusive, D3 antag inactive, GLP-1R agonist inactive, GLP1R cytotox inactive and ClpP mod 28µM.
Screening Cc1nnc(NC(=O)c2nc(S(=O)(=O)Cc3ccccc3C)ncc2Cl)s1 returned D3 ag inactive, GLP1R inv ag inconclusive, D3 antag -50, GLP-1R agonist inactive, GLP1R cytotox inconclusive and ClpP mod inactive.
Cc1ccc(NS(=O)(=O)c2cc([N+](=O)[O-])ccc2NNC(=S)Nc2cccc(Cl)c2)c(C)c1 was read as D3 ag inactive, GLP1R inv ag inconclusive, D3 antag -73, GLP-1R agonist inactive, GLP1R cytotox inconclusive and ClpP mod inactive.
CC1=CC(c2ccccc2)n2nc(N3C(=O)c4ccccc4C3=O)nc2N1 (stereo not given) was read as D3 ag inactive, GLP1R inv ag inactive, D3 antag inactive, GLP-1R agonist inactive, GLP1R cytotox inactive and ClpP mod inactive.
`Cc1nc2c([nH]1)C1(CCN(Cc3ccccc3)CC1)C(C#N)=C(N)O2` gave D3 ag inactive, GLP1R inv ag inactive, D3 antag inactive, GLP-1R agonist inactive, GLP1R cytotox inactive and ClpP mod 15.8µM.
Screening C[C@H]1COC(=O)[C@@H](Cc2ccc(F)cc2)C/C=C\C[C@H](CC(=O)NCCO)C(=O)N1 returned D3 ag inactive, GLP1R inv ag inactive, D3 antag inactive, GLP-1R agonist inactive, GLP1R cytotox inactive and ClpP mod inactive.
Cc1cc2cc3c(=O)[nH]c(=O)cc-3n(CC(O)C(O)C(O)CO)c2cc1C (stereo not given) was read as D3 ag inactive, GLP1R inv ag inactive, D3 antag -97, GLP-1R agonist inactive, GLP1R cytotox inactive and ClpP mod inactive.
Screening CC(NC(=O)CN1CCN(c2ncccn2)CC1)c1ccc(F)cc1 (stereo not given) returned D3 ag inactive, GLP1R inv ag inactive, D3 antag inactive, GLP-1R agonist inactive, GLP1R cytotox inactive and ClpP mod inactive.
Screening COC(=O)c1ccccc1NC(=O)CSc1nc2sc3c(c2c(=O)[nH]1)CCCC3 returned D3 ag inactive, GLP1R inv ag inactive, GLP1R cytotox inactive and ClpP mod inactive.
Screening Cc1ccc(CNC(=O)C2CCC(CNS(=O)(=O)c3ccc4c(c3)CCCC(=O)N4)CC2)cc1 (stereo not given) returned D3 ag inactive, GLP1R inv ag inactive, GLP1R cytotox inactive and ClpP mod inactive.
For Nc1nc2ccccc2cc1C(=O)NCCCCc1ccccc1 the results were D3 ag inactive, GLP1R inv ag inconclusive, D3 antag inactive, GLP-1R agonist inactive, GLP1R cytotox inactive and ClpP mod inactive.
For C1=CCN(c2nc(N3CCOCC3)nc(N3CCCc4ccccc43)n2)CC1 the results were D3 ag inactive, GLP1R inv ag 11µM, D3 antag inactive, GLP-1R agonist inactive, GLP1R cytotox inactive and ClpP mod inactive.
Screening OCC[C@@H]1C[C@H](O)[C@@H](O)[C@]2(OCc3cc(Cl)ccc32)O1 returned D3 ag inactive, GLP1R inv ag inactive, D3 antag inactive, GLP-1R agonist inactive, GLP1R cytotox inactive and ClpP mod inactive.
Cc1cc(C(=O)OCC(=O)NCCc2ccccc2)c2ccccc2n1 was read as D3 ag 51, GLP1R inv ag inactive, D3 antag inactive, GLP-1R agonist inactive, GLP1R cytotox inactive and ClpP mod inactive.
For CCOC(=O)c1sc(N2C(=O)c3oc4ccc(F)cc4c(=O)c3C2c2ccc(O)cc2)nc1C (stereo not given) the results were D3 ag inactive, GLP1R inv ag inactive, GLP1R cytotox inactive and ClpP mod inactive.
CN(CC(=O)NCC1COc2ccccc2O1)S(=O)(=O)c1ccc(Cl)cc1 (stereo not given) was read as D3 ag inactive, GLP1R inv ag inconclusive, D3 antag inactive, GLP-1R agonist inactive, GLP1R cytotox inactive and ClpP mod inactive.
For Cc1cc(OCCN2CCOCC2)ccc1[N+](=O)[O-] the results were D3 ag inactive, GLP1R inv ag inactive, D3 antag inactive, GLP-1R agonist inactive, GLP1R cytotox inactive and ClpP mod inactive.
`COc1cccc(NC(=O)CN(C)CC(=O)Nc2cccc(C(F)(F)F)c2)c1` gave D3 ag inactive, GLP1R inv ag 7.1µM, D3 antag inactive, GLP-1R agonist inactive and GLP1R cytotox inactive.
For COc1cccc(CN2CCCN(S(=O)(=O)c3ccc(Br)cc3)CC2)c1 the results were D3 ag inactive, GLP1R inv ag inconclusive, D3 antag -57, GLP-1R agonist inactive, GLP1R cytotox inactive and ClpP mod inactive.
`CCCOC(=O)CSc1nc(N)c(C#N)c(-c2ccco2)c1C#N` gave D3 ag inactive, GLP1R inv ag inactive, D3 antag inactive, GLP-1R agonist inactive, GLP1R cytotox inactive and ClpP mod 25µM.
Screening Cc1ccc2c(c1)c(=O)c1ccccc1n2CCCC(=O)Nc1ccc(Cl)c(Cl)c1 returned D3 ag inactive, GLP1R inv ag inactive, GLP1R cytotox inactive and ClpP mod inactive.
For COc1ccccc1C(=O)NCCn1cc(SCc2ccc(C)cc2)c2ccccc21 the results were D3 ag inactive, GLP1R inv ag inconclusive, GLP-1R agonist inactive, GLP1R cytotox inactive and ClpP mod inactive.

Bioassay records as filed in PubChem.
